# Laboratory results taken from PubChem BioAssay.
# Active and inactive are the calls of the source.
# Tests used:
# [1] = anti-His antibody binders, primary screen, artefact control for SMM control protein annotation, biochemical, small-molecule microarray, 635 nm fluorescence (AID 1128); conditions: anti-His Alexa647 antibody binding, higher = more signal;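 further: score merges feature fluorescence with signal-to-noise for each printed compound spot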
# [2] = system: Human papillomavirus type 1a E7 protein (residues 1-88); test: HPV1a E7 small-molecule binders, primary screen, biochemical, small-molecule microarray, residues 1-88, 635 nm (AID 1129); conditions: small-molecule microarray binding, fluorescence 635 nm; higher = more signal
# [3] = target: Focal adhesion kinase 1 (Homo sapiens) (UniProt Q05397); test: small-molecule microarray binders of FAK, primary screen, biochemical, 635/667 nm fluorescence, BSA, DTT (AID 1130); conditions: PTK2 binding, 635 nm fluorescence, higher = more signal;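 further: composite of spot emission at 667 nm and signal to noise over triplicate slides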
# Sequence of Focal adhesion kinase 1 (Homo sapiens) (Q05397 whole entry, looked up): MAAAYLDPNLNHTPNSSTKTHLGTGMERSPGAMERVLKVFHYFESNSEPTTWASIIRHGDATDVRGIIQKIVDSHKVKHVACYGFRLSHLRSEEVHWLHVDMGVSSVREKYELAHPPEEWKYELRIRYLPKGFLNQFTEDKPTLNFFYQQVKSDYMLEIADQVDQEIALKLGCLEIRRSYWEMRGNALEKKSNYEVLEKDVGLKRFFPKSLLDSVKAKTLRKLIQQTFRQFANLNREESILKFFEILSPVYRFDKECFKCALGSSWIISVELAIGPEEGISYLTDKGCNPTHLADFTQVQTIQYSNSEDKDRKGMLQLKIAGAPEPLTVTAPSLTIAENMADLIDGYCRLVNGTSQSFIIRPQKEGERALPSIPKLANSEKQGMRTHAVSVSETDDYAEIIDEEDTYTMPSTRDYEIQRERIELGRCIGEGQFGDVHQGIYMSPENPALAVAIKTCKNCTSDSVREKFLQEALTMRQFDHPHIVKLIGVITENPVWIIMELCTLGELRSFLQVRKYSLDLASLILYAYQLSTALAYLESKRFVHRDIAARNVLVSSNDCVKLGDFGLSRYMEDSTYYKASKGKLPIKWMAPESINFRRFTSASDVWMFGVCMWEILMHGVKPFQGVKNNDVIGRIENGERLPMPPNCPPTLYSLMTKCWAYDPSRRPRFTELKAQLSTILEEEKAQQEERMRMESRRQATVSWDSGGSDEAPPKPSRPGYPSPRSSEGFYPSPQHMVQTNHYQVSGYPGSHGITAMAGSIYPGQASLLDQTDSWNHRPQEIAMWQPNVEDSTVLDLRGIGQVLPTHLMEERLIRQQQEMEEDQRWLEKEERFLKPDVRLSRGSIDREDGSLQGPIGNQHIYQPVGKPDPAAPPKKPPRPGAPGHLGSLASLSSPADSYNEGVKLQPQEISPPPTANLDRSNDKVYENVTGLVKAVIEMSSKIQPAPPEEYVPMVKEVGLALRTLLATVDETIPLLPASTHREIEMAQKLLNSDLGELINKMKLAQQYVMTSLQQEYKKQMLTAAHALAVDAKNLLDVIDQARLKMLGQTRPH
# [4] = system: Fibrinogen (Alexa647-labelled); test: fibrinogen binders on compound microarrays, profiling panel, artefact control for SMM control-protein annotation, biochemical, small-molecule microarray, 635/667 nm fluorescence (AID 1131); conditions: fibrinogen-A647 binding fluorescence, higher = more signal;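 further: z-score merges 667 nm fluorescence with per-spot signal-to-noise over triplicate slides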
# [5] = target: Follistatin (Homo sapiens) (UniProt P19883); test: follistatin binders on small-molecule microarrays, primary screen, biochemical, small-molecule microarray, 635/667 nm fluorescence (AID 1132); conditions: FST binding, 635 nm fluorescence, higher = more signal
# Sequence of Follistatin (Homo sapiens) (P19883 whole entry, looked up): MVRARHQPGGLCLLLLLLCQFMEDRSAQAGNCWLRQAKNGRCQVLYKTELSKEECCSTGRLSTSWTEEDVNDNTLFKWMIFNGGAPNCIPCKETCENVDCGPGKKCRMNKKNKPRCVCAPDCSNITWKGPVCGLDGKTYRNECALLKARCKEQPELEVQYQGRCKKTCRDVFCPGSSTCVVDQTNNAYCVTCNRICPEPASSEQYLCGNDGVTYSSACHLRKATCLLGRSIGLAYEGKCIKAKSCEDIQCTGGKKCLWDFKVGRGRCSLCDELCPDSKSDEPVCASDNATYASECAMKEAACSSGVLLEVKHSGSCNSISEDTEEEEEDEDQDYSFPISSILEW
# [6] = target: Fibroblast growth factor 2 (Homo sapiens) (UniProt P09038); test: FGF2 binders on small-molecule microarrays, primary screen, biochemical, small-molecule microarray, 635/667 nm fluorescence (AID 1133); conditions: small-molecule microarray binding, FGF2, fluorescence 635/667; higher = more signal
# Sequence of Fibroblast growth factor 2 (Homo sapiens) (P09038 whole entry, looked up): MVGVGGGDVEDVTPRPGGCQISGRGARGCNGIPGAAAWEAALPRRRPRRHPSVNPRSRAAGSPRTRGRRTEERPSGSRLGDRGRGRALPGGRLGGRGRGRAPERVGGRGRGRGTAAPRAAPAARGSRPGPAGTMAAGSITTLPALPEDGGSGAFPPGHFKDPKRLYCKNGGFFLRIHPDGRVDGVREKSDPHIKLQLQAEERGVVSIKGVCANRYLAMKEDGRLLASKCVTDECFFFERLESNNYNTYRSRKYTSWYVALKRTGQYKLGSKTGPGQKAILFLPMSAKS
# [7] = mitochondrial membrane potential change in A549 cells, profiling panel, cell-based, JC-1 fluorescence, basal, 24 h, 100 nL (AID 1138); conditions: higher = more signal;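 further: A549 lung adenocarcinoma cells under basal conditions with no added stimulus; test concentration not given here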
# [8] = system: Lefty1; test: Lefty1 binders on small-molecule microarrays, primary screen, biochemical, small-molecule microarray, 635/667 nm fluorescence (AID 1139); conditions: small-molecule microarray binding, fluorescence 635/667; higher = more signal
# [9] = system: wheat germ agglutinin (Triticum aestivum), Alexa647-labelled; test: wheat germ agglutinin binders on compound microarrays, profiling panel, artefact control for SMM control-protein annotation, biochemical, small-molecule microarray, 635/667 nm fluorescence (AID 1140); conditions: WGA-A647 binding, 635 nm fluorescence, higher = more signal;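 further: score merges 667 nm feature emission with signal to noise over triplicate slides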
# [10] = target: Luciferin 4-monooxygenase (Photinus pyralis) (UniProt P08659); test: firefly luciferase enzyme inhibitors, primary screen, biochemical, luminescence, purified enzyme, 2006 set (AID 1141); conditions: SteadyGlo luminescence, 30 min, higher = more signal, called active from +8 up or from −8 down;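 further: cell-free assay with purified firefly luciferase at 100 ng per well in PBS; test concentration not given here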
# Sequence of Luciferin 4-monooxygenase (Photinus pyralis) (P08659 whole entry, looked up): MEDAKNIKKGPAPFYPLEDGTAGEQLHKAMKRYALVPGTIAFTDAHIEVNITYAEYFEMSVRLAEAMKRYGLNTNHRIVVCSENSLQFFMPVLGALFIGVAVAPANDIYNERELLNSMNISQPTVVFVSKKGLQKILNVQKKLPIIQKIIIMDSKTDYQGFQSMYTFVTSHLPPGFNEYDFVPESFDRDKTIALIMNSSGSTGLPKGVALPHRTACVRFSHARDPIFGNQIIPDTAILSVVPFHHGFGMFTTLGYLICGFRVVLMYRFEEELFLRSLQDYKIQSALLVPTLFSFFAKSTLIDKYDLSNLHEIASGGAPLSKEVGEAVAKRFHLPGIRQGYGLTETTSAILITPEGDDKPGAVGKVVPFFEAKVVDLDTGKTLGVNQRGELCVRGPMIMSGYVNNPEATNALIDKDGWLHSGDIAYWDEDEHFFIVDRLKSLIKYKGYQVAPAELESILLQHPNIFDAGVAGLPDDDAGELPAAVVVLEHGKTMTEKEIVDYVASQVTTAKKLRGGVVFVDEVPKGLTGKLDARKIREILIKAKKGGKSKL
Structure (SMILES),composite z-score [1],composite z-score [2],composite z-score [3],composite z-score [4],composite z-score [5],composite z-score [6],z-score [7],composite z-score [8],composite z-score [9],z-score [10]
O=C1O[C@@H](c2ccccc2)[C@@H](c2ccccc2)N2[C@@H](c3ccc(O)cc3)[C@]3(C(=O)Nc4ccc(C#CC5(O)CCCCCC5)cc43)[C@@H](C(=O)N3CCCCCCC3)[C@H]12,1.47,1.26,2.74,0.962,1.47,1.62,-0.15,1.68,1.4,-0.593 (inactive)
O=C/C=C/c1ccc2c(c1)OCO2,1.33,0.128,0.247,-0.696,0.952,0.398,0.231,0.401,-0.273,-1.04 (inactive)
Cc1ccc(S[C@]2(C(=O)O)CC(=O)N(C3Cc4ccccc4C3)[C@@H]2c2ccc(CO)cc2I)cc1,0.198,0.27,0.148,0.439,1.09,-0.499,0.478,-0.936,0.513,0.285 (inactive)
C=C(COC)C(=O)CC[C@H](OC(C)=O)c1cccc(OCCO)c1,-0.704,-0.586,-0.138,-0.708,1.2,1.49,-0.37,-0.332,-1.16,-0.679 (inactive)
COC(=O)[C@@]1(Cc2ccc(OC)cc2)[C@H]2c3cc(C(=O)N4CCCC4)n(Cc4cc(F)cc5c4OCOC5)c3C[C@H]2CN1C(=O)c1ccccc1,-0.642,1.2,0.993,-0.18,0.0448,-0.873,0.64,-0.394,0.0908,0.0222 (inactive)
COCCOC(=O)N1C(=O)[C@@]2(c3cc(C#CCC(C(=O)OC)C(=O)OC)ccc31)[C@H](c1ccccc1OCCO)N1[C@H](c3ccccc3)[C@H](c3ccccc3)OC(=O)[C@H]1[C@@H]2C(=O)N1CCc2cc(OC)c(OC)cc2C1,0.89,1.19,1.33,0.938,1.41,1.49,-0.978,1.47,0.784,-0.882 (inactive)
